In the library only some 5.7% were active in any assay of this set; here they are far more common.
KB-V1 MDR tox – kills drug-selected multidrug resistant KB-V1 cells. KB-V1 MDR cells viability, CellTiter-Glo, 72 h. Potency, µM (highest dose often 46.1 µM), usual class: cytotoxic. 400,000 tested, 3.4% active; also: nearly all actives have a fitted effect of over 60% in size
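Potencies derive from concentration-effect curves fitted to normalized luminescence (CellTiter-Glo) of KB-V1 cells treated for 72 h at 37 degrees C in phenol-red-free DMEM containing 10% FBS.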
HT1080 IDH1KD tx – kills HT-1080 cells with IDH1 knockdown. AID 686971. 360,000 tested, 2% active. Potency, µM (highest dose often 46.1 µM), inactives show at the highest dose activity, negative = toxicity, hits mostly cytotoxic. HT-1080 IDH1 knockdown viability, ATP luminescence, 48 h;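 also: 0% = DMSO wells and -100% = cell-free medium wells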
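IDH1KD HT-1080 cells, 750/well, RPMI + 5% FBS; compound pinned after 2 h settling; 48 h, 37 °C; CellTiter-Glo luminescence; % activity normalised to DMSO and no-cell wells; curves fitted, classed by r2 and efficacy.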
KB-3-1 tox – KB-3-1 parental cell cytotoxicity | KB-3-1 viability, CellTiter-Glo ATP luminescence, 72 h | Potency, µM (titrated, usually from 46.1 µM), hits mostly cytotoxic | 400,000 tested, 1.4% active | AID 1347075; also: nearly all actives have a fitted effect of over 60% in size
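Parental KB-3-1 adenocarcinoma cells in phenol-red-free DMEM with 10% FBS were pin-treated with compounds at several concentrations, incubated 72 h at 37 °C, and viability read by CellTiter-Glo luminescence; concentration-effect curves were fitted after normalization.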
HT1080-NT tox – kills 2HG-producing HT-1080-NT fibrosarcoma cells | HT-1080-NT fibrosarcoma viability, CellTiter-Glo ATP luminescence, 48 h | Potency, µM (series often up to 46.1 µM), for inactives: at the top dose activity, negative = less viability, hits mostly cytotoxic | 360,000 tested, 1.6% active;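 also: NT is the 2HG producing partner of a matched IDH1 knockdown line; 0% = DMSO-treated cells and -100% = media-only wells without cells; nearly all actives have a fitted effect of over 55% in size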
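Fibrosarcoma NT cells, 750 per well in 5% FBS RPMI, were exposed to compound for 48 hours. Viability: CellTiter-Glo luminescence.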
The depositor's hits bear a star; i = inactive; ? = inconclusive; / = no result given. Calls follow the shape of the dose curve; as a rule, active = well fitted curve in the direction sought with a large enough effect; inconclusive = small, poorly fitted or top-dose-only effect, or another doubt; inactive = no such curve, though single readings can be large; an effect the other way counts as inactive or inconclusive. Unless noted, % is scaled to controls: 0 for no effect and ±100 for the full control effect; potency is read from the fitted curve at half-maximal effect.

SMILES	KB-V1 MDR tox	HT1080 IDH1KD tx	KB-3-1 tox	HT1080-NT tox
CCOc1ccc(NS(=O)(=O)c2ccc(NS(=O)(=O)c3ccc(SC)cc3)cc2)cc1	23µM*	-26%	i	-30%
Cc1cc(N2CCN(c3cccc(C(F)(F)F)c3)CC2)n2ncnc2n1	i	8%	?	3%
Cc1cc(NC(=O)CSCC(=O)Nc2ccccc2Oc2ccccc2)no1	10µM*	-29%	?	-14%
COc1cc(OC)c(-c2nn3c(-c4cc(C)[nH]n4)nnc3s2)cc1OC	?	/	i	/
O=C(Nc1ccc(N2CCOCC2)cc1)c1ccc([N+](=O)[O-])o1	?	5.2µM*	i	7.3µM*
Clc1nc(NCCc2ccccc2)c2cn[nH]c2n1	1.2µM*	-27%	i	-10%
O=C(NNc1ccccc1)c1ccccc1	?	-18%	i	?
Oc1c(CN2CCOCC2)cc(COCc2ccccc2)c2cccnc12	?	13µM*	?	?
CCn1c(=O)cc(SCC(=O)N2CCN(c3cc(C)ccc3C)CC2)c2ccccc21	i	/	i	/
CCCCn1c2ccc(F)cc2c2nnc(SCCN(CC)CC)nc21	?	/	i	/
CSc1ccccc1OCc1cc(C(=O)N2CCN(C3CCCC3)C(=O)C2)no1	15µM*	-9%	i	-4%
O=S(=O)(c1ccc2c(c1)OCCO2)N1CCN(c2ncnc3sccc23)CC1	i	?	?	-24%
Cc1ccc(C2C(C#N)=C(N)Oc3cc(N)ccc32)cc1 (stereo not drawn)	i	-1%	i	-10%
CCOc1ccc(CCNC(=O)Cc2ccc(NC(=O)N3CCSc4ncccc43)cc2)cc1	i	/	i	/
O=C1[C@H]2[C@@H](C(=O)N1c1cc(Cl)cc(Cl)c1)[C@]1(C(=O)Nc3ccccc31)N1CCC[C@@H]21	15µM*	?	i	-17%
O=C(NCc1ccccc1)c1cccc(COc2cccc(Cl)c2)c1	i	?	i	?
COc1ccc(OC)c(Nc2nc3ccccc3n3c(C)nnc23)c1	i	/	i	/
CCOc1ccc(C(c2c(O)cc(C)n(Cc3ccco3)c2=O)N2CCN(C)CC2)cc1 (stereo not drawn)	i	/	i	/
CC(=O)c1cccc(-c2ccnc3c2CC(C(=O)Nc2ccc(Cl)c(C(F)(F)F)c2)O3)c1 (stereo not drawn)	i	?	i	-20%
COc1cccc(C2CC(=O)Nc3cc4c(cc32)OCO4)c1OC(C)C (stereo not drawn)	i	/	i	/
O=C(c1ccccc1)c1ccc(NCCCn2ccnc2)c([N+](=O)[O-])c1	5.2µM*	-21%	?	-24%
COc1cc2[nH]c(=O)n(CCCC(=O)NCc3ccccc3Cl)c(=O)c2cc1OC	?	/	i	/
COC(=O)c1ccccc1S(=O)(=O)N(Cc1ccco1)Cc1cc2cc(OC)ccc2[nH]c1=O	8.2µM*	-22%	i	-1%
CS(=O)(=O)Nc1cccc(NC(=O)C2Cc3c(-c4cccc(F)c4)ccnc3O2)c1 (stereo not drawn)	?	?	6.5µM*	2.1µM*
COc1ccc(C2=Nn3c(nnc3-c3ccccc3F)SC2)cc1OCC1CC1	?	/	13µM*	/
SMILES	KB-V1 MDR tox	HT1080 IDH1KD tx	KB-3-1 tox	HT1080-NT tox
Cc1ccc(C(=O)N/N=C/c2cn(Cc3ccccc3)c3ccccc23)cn1	?	-24%	16µM*	-18%
COc1ccc([N+](=O)[O-])cc1COc1cc(C)cc2oc(=O)cc(-c3ccccc3)c12	6.5µM*	?	21µM*	?
COc1cccc(NC(=O)c2cc([N+](=O)[O-])ccc2NCc2cccnc2)c1	3.7µM*	-22%	i	-28%
COc1cccc(OCc2cc(C3Nc4ccccc4C(=O)N3Cc3ccco3)ccc2OC)c1 (stereo not drawn)	4.1µM*	0%	i	-1%
Cc1ccccc1OCC(=O)NCC(=O)OCC(=O)c1ccc2c(c1)CCCC2	i	/	?	/
Cc1ccc(SCCSc2nc(N)cc(=O)[nH]2)cc1	8.2µM*	-3%	i	-4%
CCOc1ccc(OCC)c(NC(=O)C2CCCN(C(=O)c3ccc(Cl)cc3)C2)c1 (stereo not drawn)	7.3µM*	13%	i	11%

Screening data deposited in PubChem BioAssay by National Center for Advancing Translational Sciences (NCATS).
